We go through 108 compounds from PubChem BioAssay AID588352 (The Scripps Research Institute Molecular Screening Center, 2011).

By inhibition is commonly meant the drop in the measured response relative to a control, in per cent.

About 620 (0.17%) of roughly 360,000 compounds were called active. This excerpt belongs to a sample that is enriched for actives. A number with no mark means an inactive call.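 The calls were made as follows: active = inhibition above a per-campaign cutoff, the mean of all compounds plus 3 SD (cut at about 60% in these data); inactive = the rest.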

Sequence of Nuclear receptor coactivator 3 (Homo sapiens) (Q9Y6Q9 whole entry, looked up, the tested form may be a part): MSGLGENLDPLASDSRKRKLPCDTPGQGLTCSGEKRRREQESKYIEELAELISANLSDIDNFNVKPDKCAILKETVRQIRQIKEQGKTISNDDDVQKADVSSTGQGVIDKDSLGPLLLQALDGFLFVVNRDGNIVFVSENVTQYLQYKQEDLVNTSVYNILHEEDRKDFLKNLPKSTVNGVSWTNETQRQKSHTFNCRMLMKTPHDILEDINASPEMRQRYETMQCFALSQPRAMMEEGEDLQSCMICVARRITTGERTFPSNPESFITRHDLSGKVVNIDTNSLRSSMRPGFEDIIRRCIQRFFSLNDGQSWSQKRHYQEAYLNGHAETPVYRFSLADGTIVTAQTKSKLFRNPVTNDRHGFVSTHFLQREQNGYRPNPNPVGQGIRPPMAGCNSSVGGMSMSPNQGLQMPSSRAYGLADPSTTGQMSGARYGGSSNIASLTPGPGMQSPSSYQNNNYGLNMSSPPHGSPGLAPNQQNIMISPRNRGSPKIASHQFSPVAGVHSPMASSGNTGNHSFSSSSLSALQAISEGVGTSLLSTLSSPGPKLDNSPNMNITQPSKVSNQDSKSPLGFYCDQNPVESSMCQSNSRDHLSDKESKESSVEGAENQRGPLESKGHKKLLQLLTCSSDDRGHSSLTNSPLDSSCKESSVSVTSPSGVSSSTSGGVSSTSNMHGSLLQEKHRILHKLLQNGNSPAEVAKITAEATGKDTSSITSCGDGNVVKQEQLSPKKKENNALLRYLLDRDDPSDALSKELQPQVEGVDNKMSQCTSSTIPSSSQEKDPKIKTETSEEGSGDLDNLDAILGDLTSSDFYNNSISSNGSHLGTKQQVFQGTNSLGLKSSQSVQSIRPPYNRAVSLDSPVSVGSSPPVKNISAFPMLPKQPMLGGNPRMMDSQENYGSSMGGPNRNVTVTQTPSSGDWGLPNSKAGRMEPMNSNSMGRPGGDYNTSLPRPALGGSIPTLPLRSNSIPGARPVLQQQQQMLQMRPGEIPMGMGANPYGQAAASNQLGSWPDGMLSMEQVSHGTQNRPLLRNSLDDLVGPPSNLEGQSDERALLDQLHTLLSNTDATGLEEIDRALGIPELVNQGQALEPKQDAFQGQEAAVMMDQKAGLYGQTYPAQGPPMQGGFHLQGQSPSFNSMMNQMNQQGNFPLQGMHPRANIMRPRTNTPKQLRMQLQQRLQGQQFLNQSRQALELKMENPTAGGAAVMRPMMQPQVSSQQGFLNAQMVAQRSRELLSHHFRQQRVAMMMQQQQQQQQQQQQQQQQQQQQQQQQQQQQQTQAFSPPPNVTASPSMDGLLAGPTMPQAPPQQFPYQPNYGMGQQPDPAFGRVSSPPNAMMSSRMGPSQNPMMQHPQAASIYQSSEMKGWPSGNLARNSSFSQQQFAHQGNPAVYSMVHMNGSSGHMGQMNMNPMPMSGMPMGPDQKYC

This assay addresses Nuclear receptor coactivator 3 (Homo sapiens) (UniProt Q9Y6Q9). Nature of the assay: NCOA3 GAL4-fusion reporter inhibition – cell-based, luminescence, primary screen (AID 588352).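 Also: 0% = DMSO-treated cells and 100% = gossypol-treated cells at 36 µM; higher means less SRC3-driven luciferase light from the GAL4 reporter.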 The note with it: HEK293 GAL4-SRC3 luciferase reporter, at 3.6 µM, active compounds read high. For orientation: In a reporter assay the amount or activity of a reporter protein is the signal.
`CC/C(C)=N/Nc1nc2sc3c(c2c(=O)[nH]1)CC(C)(C)OC3`: the inhibition was -4.5%.
Under `Cc1ccc(NC(=O)NC(=O)CSc2nnc(-c3ccc(OC(F)F)cc3)n2N)c(C)c1` stands -17.3%; under `CCNC(=O)C1(C)CCCN1C(=O)c1ccc(N(C)C)cc1` (stereo not drawn), -7.5%; under `CC1(C(=O)O)CCCN(C(=O)/C=C/c2ccccc2)C1` (stereo not drawn), -1.88%.
The same measure for `Cc1ccc(C)c(S(=O)(=O)N2CC(=O)Nc3ccccc32)c1`: 22.6%; for `COC(=O)CN1C(=O)[C@H]2[C@@H](C3CC3)N3C(=O)CN(Cc4ccc(-c5ccccc5)cc4)C(=O)[C@@]3(Cc3ccccc3)[C@H]2C1=O`: 9.14%; for `COc1ccc(C(=O)N2CCCCC2C(=O)Nc2ccc(-n3nc(C)cc3C)cc2)o1` (stereo not drawn): -17.3%.
Regarding `O=C(O)C1CCN(C(=O)OCc2ccccc2)CC1`, the inhibition is -70.7%.
Under `Cc1cc(C)c(C2C3=C(Nc4c2c(C)nn4-c2ccccn2)c2ccccc2C3=O)c(C)c1` (stereo not drawn) stands 9.07%; under `COc1ccccc1Cn1c(C)nnc1-c1cnn(C)c1N`, 19.6%.
Take `CCN(Cc1ccccc1)C(=O)CN1C(=S)NC(C)(C)CC1C` (stereo not drawn): the inhibition is -5.54%.
The same measure for `COc1ccc(Nc2ncnc3ccc(Br)cc23)c(OC)c1`: 82% (active); for `CC(C)CC(CO)N1CCN(C(=O)c2ccc(Cl)cc2Cl)CCC1=O` (stereo not drawn): 5.22%; for `FC(F)(F)c1cccc(-c2nc(COc3ccc(Cl)cc3Cl)no2)c1`: 12.2%.
The same measure for `CCCNC(=O)C1(C)CCCN(C(=O)c2cccc(OC(C)=O)c2C)C1` (stereo not drawn): -10.9%; for `C=CCn1c(C)cc(C2=NNC(=NCC)SC2)c1C`: 86% (active).
The same measure for `Cc1ccsc1C1C(C#N)=C(N)OC2=C1C(=O)CC(C)C2` (stereo not drawn): -1.41%; for `Cc1cc(=O)oc2cc(OCC3CC(c4ccccc4Cl)=NO3)ccc12` (stereo not drawn): -29.1%; for `Cn1sc(=O)c2cc(S(=O)(=O)NC3CC3)ccc21`: 3.57%.
For the compound `O=C(NCc1ccco1)C1CCCN1S(=O)(=O)c1ccccc1C(F)(F)F` (stereo not drawn), the inhibition is 8.79%.
The same measure for `COc1ccc(OCCCCN2CCC(C)CC2)cc1`: -47.3%; for `COCCn1cnc2c1c(=O)n(Cc1ccc(Br)cc1)c(=O)n2Cc1ccccc1`: -1.52%.
On to `Cc1c(CN2CCC(n3nccc3NC(=O)CCc3ccccc3)CC2)cnn1C`, for which the inhibition was 23.5%.
Under `CC(=O)NN=C(C)c1ccc(NC(=O)C2CC2)cc1` stands 0.05%; under `CCCCNC(=O)C1CCCNC1=O` (stereo not drawn), 12.3%.
On to `COc1ccc(OC)c(NC(=O)CN(C)CCOc2ccc(Br)cc2)c1`, for which the inhibition was 4.03%.
The same measure for `COc1ccc(Cl)cc1NC(=O)C(C)N1CCc2ccccc21` (stereo not drawn): -3.25%; for `CC1CCCC(C)N1C(=O)COC(=O)COc1ccccc1C#N` (stereo not drawn): 13.1%; for `CCC(O)C1CCN(Cc2cn(-c3ccc(OC)cc3)nc2-c2cccc(F)c2)CC1` (stereo not drawn): 14%.
Under `CC1(C)CC(N2CCN(C(c3ccccc3)c3ccccc3)CC2)=CC(=[N+]2CCCCC2)C1` stands 80% (active); under `O=C(N/N=C/c1ccccc1O)/C(=C/c1ccccc1)CCO`, 43.6%; under `CSCCC(=O)N1CCCC(CNC(=O)c2ccccc2Cl)C1` (stereo not drawn), 13.3%.
The same measure for `Cc1cc(C)nc(SCc2nnc(SCC(=O)OC3CCCCC3)o2)n1`: -10.7%; for `CCOC(=O)c1c(C)n(C)c2ccc(OC)c(NC(=O)CN3CCC4(CC3)OCCO4)c12`: 6.95%; for `COc1cccc(Nc2nnc(SCC(=O)N3CC(C)OC(C)C3)s2)c1` (stereo not drawn): -8.99%.
Consider `Cc1ccc(C(=O)NNC(=O)OC(C)(C)C)c(Cl)c1`, for which the inhibition was -22.3%.
The same measure for `CC1(C(=O)NS(=O)(=O)c2ccc(C#N)cc2)CCN1C(=O)c1ccc(C2CCCCC2)cc1` (stereo not drawn): 8.43%.
The same measure for `CCN1/C(=C\c2ccc3ccccc3[n+]2CC)Sc2cc(C)ccc21`: 64.7% (active); for `O=C(NNS(=O)(=O)Cc1ccccc1)c1ccc([N+](=O)[O-])cc1`: -12.1%.
With `CC(C)[C@@H](C(=O)OCC(=O)c1ccc2c(c1)NC(=O)CO2)N1C(=O)c2ccccc2C1=O`, the inhibition was -6.83%.
Under `CN(CC(=O)Nc1ccc(C(N)=O)cc1)S(=O)(=O)c1ccc2c(c1)OCCO2` stands -5.47%; under `COc1cccc(OCc2cc(/C=N/NC(=O)c3nc(Cl)c(Cl)c(N)c3Cl)ccc2OC)c1`, -12.8%.
The same measure for `CC(C)(CSc1nncn1/N=C/c1ccco1)NS(=O)(=O)c1ccc(Cl)cc1`: 0.37%; for `COc1ccc(NC(=S)N2N=CCC2c2ccccc2)cc1` (stereo not drawn): -88%.
Take `Cc1[nH]c(=O)c(C(=O)/C=C/c2ccccc2)c2c1CCCC2`: the inhibition was 64.9% (active).
Take `O=S(=O)(NCCc1ccc(Cl)cc1)c1cccs1`: the inhibition is 14%.
Under `Cc1cccc(-n2c(Cc3cc(=O)[nH]c(=O)[nH]3)nnc2SC(C)C)c1` stands 1.68%.
Turning to `C[C@H](C(=O)CC(=O)OC(C)(C)C)[C@H](O)c1ccc(C(F)(F)F)cc1`, the inhibition was 4.25%.
With `Nc1nc(SCC(=O)NNc2c(Cl)cc(Cl)cc2Cl)n[nH]1`, the inhibition was 18%.
Under `COc1ccc(OC)c(Cc2cnc3nc(N)nc(N)c3c2C)c1` stands 63.7% (active).
As for `CC(C)CC[n+]1ccn(C2=C([O-])c3ccccc3C(=O)/C2=N\S(=O)(=O)c2ccccc2)c1`, the inhibition is -4.74%.
Under `N=c1c2c(-c3ccccc3)c(-c3ccccc3)n(Cc3ccccc3)c2ncn1CCCO` stands 62.7% (active); under `Brc1ccc2nc(-c3ccccc3)c(Cc3ccccc3)n2c1`, -38.3%; under `CCOC(=O)c1[nH]cnc1C(=O)NC1CCCCC1`, -23%.
Under `CC(=O)c1ccc(OC(=O)N2CCOCC2)cc1` stands -9.63%.
The same measure for `Cc1ccc(CC(=O)Nc2ccc(OC(F)F)c(Cl)c2)cc1C`: 1.82%.
With `CCc1ccc(Oc2nc([N+](=O)[O-])nn2C)cc1`, the inhibition was 12.1%.
Under `Cc1ccsc1C(=O)OCC(=O)c1cc(C)n(CC2CCCO2)c1C` (stereo not drawn) stands 80.6% (active); under `Cc1ccc(S(=O)(=O)NCC(=O)N(CC(=O)NC2CCCCC2)Cc2ccco2)cc1`, 12.3%.
The same measure for `COc1cc(NC(=S)NNC(=O)CC(C)C)c(OC)cc1Cl`: 17.8%; for `Cc1ccc(Cn2c(C)c3cnn(CC(=O)NCCN4CCOCC4)c(=O)c3c2C)cc1`: -3.71%; for `CCCOc1ccc(Cc2c(O)nc(N)[nH]c2=O)cc1C`: 1.06%.
Under `CC1(C(=O)O)CCC(C(=O)Nc2ccc(Cl)c(Cl)c2)C1(C)C` (stereo not drawn) stands 7.83%; under `O=S(=O)(/C=C/c1ccccc1)N1CCNCC1`, 18.6%.
As for `Cc1nc(CNS(=O)(=O)c2ccc(Oc3ccccc3)cc2)cs1`, the inhibition was 13.4%.
With `Cc1ccc(/C=N/NC(=O)C2=NNC(c3ccccc3)(c3ccccc3)C2)c(O)c1`, the inhibition is 65% (active).
The same measure for `CCOc1cc(C2/C(=C(/O)c3ccc(S(=O)(=O)N4CCCCC4)cc3)C(=O)C(=O)N2CCOC)ccc1O` (stereo not drawn): -17.2%.
Under `O=C(O)C1CCN(C(=O)c2cc(F)cc3c2OCOC3)CC1` stands 1.17%; under `Brc1c(CSc2nncc3ccccc23)nc2ccccn12`, -11.5%.
As for `CCN(CC)S(=O)(=O)N1CCC(C(=O)NC(C)CCc2ccccc2)CC1` (stereo not drawn), the inhibition is 15.5%.
As to `O=C(OC12CC3CC(CC(C3)C1)C2)c1ccc(NCc2cc(O)ccc2O)cc1`, the inhibition is 74.5% (active).
On to `COc1ccc(CCNC(=O)CCc2cn(C)c3ccccc23)c(OC)c1`, for which the inhibition was -10.8%.
The same measure for `Cn1cnc(C(F)(F)F)c1-c1ccc([N+](=O)[O-])cc1`: 9.14%; for `Cc1ccsc1C(=O)OCC(=O)NCCc1ccccc1`: -54.7%; for `COC(=O)/C=C(\Oc1ccccc1)C1(O)CCCCC1`: 9.01%.
Under `Cc1c(NC(=O)COC(=O)/C=C/c2cccc(F)c2)c(=O)n(-c2ccccc2)n1C` stands -6.79%; under `CC(C)(C)c1nc2ccccc2c(=O)n1N1C(=O)c2ccccc2C1=O`, 2.66%; under `C=CCSc1nnc(Cn2c(=O)sc3ccccc32)n1C`, 5.67%.
Under `O=S(=O)(c1cccc(-c2cn3ccccc3n2)c1)N1CCCC1` stands 11.7%.
For `CSc1cc(C)n(-c2ccccc2C)c(=S)c1C(C)=O`, the inhibition was -24.7%.
Regarding `Cc1noc(C)c1C(=O)N1CCC1(C)C(=O)NS(=O)(=O)c1ccc(C#N)cc1` (stereo not drawn), the inhibition is -19.1%.
In the case of `Cc1cc(NC(=O)CN2C(=O)NC(CC(C)C)C2=O)no1` (stereo not drawn), the inhibition is -3.85%.
The same measure for `N#Cc1ccccc1S(=O)(=O)N1CCN(C(=O)c2cc(-c3ccccc3)nn2-c2ccccc2)CC1`: 4.59%; for `Cc1cccc(N2C(=O)SC(SC(=Nc3ccccc3)Nc3ccccc3)C2=O)c1` (stereo not drawn): -7.91%.
Under `C/C=C(/C)C(=O)O[C@@H]1c2cc3c(c4c2[C@@]2(CO4)C(=O)C(OC)=C(OC)C=C2C[C@@H](C)[C@H]1C)OCO3` stands -4.38%.
Under `COc1ccc(F)cc1C(=O)C1CCCN(C(=O)CCc2ccccn2)C1` (stereo not drawn) stands 14.9%; under `COc1ccc2c(c1)c(=Cc1ccc(N(C)C)cc1)c1cc(-c3ccccc3)[n+](C)n12`, 72.6% (active); under `COCCn1cnc2c1c(=O)n(CC(=O)NN)c(=O)n2Cc1ccccc1`, 1.62%.
In the case of `Cc1cc(C)n(C(=O)c2ccc(C)c(S(=O)(=O)N3CCOCC3)c2)n1`, the inhibition is 12.7%.
On to `Cc1ccc(C(c2sc3nc(C)nn3c2O)N2CCN(c3ccccc3)CC2)cc1` (stereo not drawn), for which the inhibition was -21.5%.
The same measure for `CCCNC(=O)c1ccc(N2CCC3(CC2)CC(c2ccc(Cl)cc2)=NO3)c([N+](=O)[O-])c1`: 0.35%; for `O=C(C1=C(O)C(=O)N(CCOCCO)C1c1ccccn1)c1cccs1` (stereo not drawn): 3.48%; for `Cc1cccc(N2CCN(C(=O)COCc3cc(-c4ccc5c(c4)OCO5)on3)CC2)c1C`: -10.1%.
The same measure for `CN(Cc1cccs1)C(=O)CN1C(=O)c2ccccc2S1(=O)=O`: -22.1%; for `CN(C)c1ccc(NC(=O)c2ccncc2)c2ccccc12`: 1.55%.
Under `COc1ccc(-n2c(C)csc2=S)cc1` stands -12.6%.
As to `O=C(Cn1nc([N+](=O)[O-])nc1Br)NC1CCCCC1`, the inhibition is 5.25%.
Under `C=CCOc1ccccc1/C=N/NC(=O)Cc1ccccc1` stands -4.16%; under `Cc1cccc(-[n+]2c(-c3cccc(Br)c3)[nH]c3nc4ccccc4nc32)c1`, 18.1%; under `COc1ccc(C(=O)N/N=C2\CCS(=O)(=O)c3ccc(F)cc32)cc1OC`, 5.88%.
Regarding `CCOC(=O)c1csc(CCNC(=O)c2oc3c(Cl)cc(C)cc3c2C)n1`, the inhibition was -12.1%.
Under `CC(C)OC(=O)c1cc(NC(=O)C2C3CCC(O3)C2C(=O)O)cc(C(=O)OC(C)C)c1` (stereo not drawn) stands 6.46%.
Under `Cc1cc2ncn(CCCCOc3ccccc3)c2cc1C` stands -3.7%.
Take `CCOC1=C2[C@@H](CN(S(=O)(=O)c3ccc(C)cc3)[C@H]2c2ccccc2F)[C@H]2C(=O)N(Cc3ccccc3)C(=O)[C@H]2C1`: the inhibition was 2.22%.
Consider `CCNC(=O)NC(=O)C(C)OC(=O)C1CCN(S(=O)(=O)c2ccccc2F)CC1` (stereo not drawn), for which the inhibition is 18.3%.
The same measure for `C[C@@H]1CN([C@H](C)CO)C(=O)c2cc(-c3ccc(F)cc3)cnc2O[C@H]1CN(C)C(=O)c1ccc(F)cc1`: -2.15%.
The same measure for `Cc1occc1-c1nnc(SCC(=O)NC2CCCCC2)o1`: 15.9%; for `CCc1c(O)nc(SCC(=O)Nc2ccccc2)n(C(C)CC)c1=O` (stereo not drawn): -6.38%.
